How the values were obtained:
Settings in all cases: concentration: 1 μM, replicates: in singlicate; n = 1
[1] = tested on: CDK8
[2] = tested on: CDK9
[3] = tested on: CDKL1
[4] = tested on: CDKL2
[5] = tested on: CDKL3
[6] = tested on: CDKL5
[7] = tested on: CHEK1
[8] = tested on: CHEK2
[9] = tested on: CIT
[10] = tested on: CLK1
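Note: KINOMEscan kinase panel screen.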

Row | Structure (SMILES) | %Inh [1] [%] | %Inh [2] [%] | %Inh [3] [%] | %Inh [4] [%] | %Inh [5] [%] | %Inh [6] [%] | %Inh [7] [%] | %Inh [8] [%] | %Inh [9] [%] | %Inh [10] [%]
1 | Cl.Cl.NCC(NC(=O)c1cc(-c2ccccc2)c(-c2ccnc3[nH]ccc23)s1)c1ccccc1 (centres unmarked) [GSK1321561] | 30 | 0 | 8 | 24 | 58 | 0 | 0 | 0 | 99.9 | 33
2 | O=C(Nc1cccc(-c2nn3ccccc3c2-c2ccnc(Nc3cccc(F)c3)n2)c1)c1c(F)ccc(F)c1Cl [GSK357952] | 6 | 0 | 15 | 25 | 0 | 0 | 15 | 0 | 7 | 24
3 | CC(C)(C)c1ccc2nccc(Nc3cccc(O)c3)c2c1 [GW856795] | 68 | 0 | 8 | 0 | 19 | 0 | 74 | 0 | 21 | 17
4 | CN1CCN(CCCNc2nccc(-c3c(-c4ccc(F)cc4)nn4cc(C(F)(F)F)ccc34)n2)CC1 [GW621581] | 19 | 0 | 0 | 21 | 0 | 0 | 10 | 0 | 71 | 21
5 | O=C(Nc1n[nH]c2cc(-c3ccoc3)ccc12)C1CC1 [SB-738481] | 11 | 2 | 18 | 87 | 10 | 50 | 0 | 6 | 0 | 23
6 | CNC(=O)c1ccccc1Nc1nc(Nc2ccc(N3CCOCC3)cc2)ncc1Cl.Cl [GSK1576028] | 1 | 27 | 36 | 35 | 0 | 0 | 65 | 91.3 | 26 | 99.5
7 | O=C(NC1CCN(c2ccnc(Nc3ccc(F)cc3)n2)C1)c1cc2ccccc2s1 (centres unmarked) [GSK1379716] | 52 | 6 | 0 | 40 | 0 | 5 | 0 | 38 | 33 | 29
8 | COC(=O)Nc1nc2ccc(Oc3ccc(NC(=O)Nc4cc(C(F)(F)F)ccc4F)cc3)cc2n1C.Cl [GW692089] | 77 | 0 | 2 | 40 | 0 | 0 | 0 | 58 | 100 | 7
9 | COc1ccc(-c2coc3ccc(-c4nnc(SCc5ccc(OC)c(C(F)(F)F)c5)o4)cc23)cc1 | 20 | 1 | 11 | 0 | 0 | 1 | 0 | 18 | 0 | 26
10 | COc1cccc(NC(=O)NC2CCN(c3ccnc(Nc4cc(OC)c(OC)c(OC)c4)n3)C2)c1 (centres unmarked) [GSK1379763] | 39 | 10 | 0 | 52 | 0 | 0 | 0 | 54 | 23 | 12
11 | COc1cc2c(cc1OCCN1CCNCC1)ncc1c3ccc(C#N)cc3[nH]c21 | 19 | 8 | 19 | 0 | 10 | 0 | 84 | 46 | 98.8 | 95.7
12 | c1ccc(Oc2ccc(Nc3ccnc4cc(-c5ccc(CNCCN6CCOCC6)o5)ccc34)cc2)nc1 [GW567145] | 55 | 0 | 2 | 9 | 0 | 0 | 0 | 90.6 | 7 | 17
13 | O=C(Nc1ccccc1F)NC1CCN(c2ccnc(Nc3ccc(F)cc3)n2)CC1 [GSK1379800] | 51 | 0 | 0 | 17 | 0 | 0 | 0 | 0 | 0 | 9
14 | c1ccc(-c2n[nH]cc2Nc2ccnc3ccccc23)nc1 [GW694077] | 30 | 0 | 3 | 31 | 0 | 0 | 0 | 18 | 61 | 98.2
15 | Cn1cc(-c2[nH]c3cc(NC(=O)[C@H](N)C4CCCCC4)cc4c3c2C=NNC4=O)cn1 | 0 | 0 | 16 | 0 | 18 | 0 | 98.4 | 96.6 | 97.5 | 56
16 | COc1cccc(-c2ccc3c(NC(=O)C4CC4)n[nH]c3n2)c1 [SB-710903] | 50 | 0 | 0 | 67 | 0 | 0 | 0 | 0 | 5 | 15

Row | Structure (SMILES) | %Inh [1] [%] | %Inh [2] [%] | %Inh [3] [%] | %Inh [4] [%] | %Inh [5] [%] | %Inh [6] [%] | %Inh [7] [%] | %Inh [8] [%] | %Inh [9] [%] | %Inh [10] [%]
17 | FC(F)(F)c1ccc(/C=C/c2cncnc2Nc2ccc3[nH]c(Cc4ccccc4)nc3c2)cc1 [GW709199] | 64 | 0 | 42 | 38 | 0 | 0 | 0 | 18 | 55 | 23
18 | COc1ccc(Nc2nccc(N3CCC(NC(=O)Nc4cccc(OC)c4)C3)n2)cc1 (centres unmarked) [GSK1379742] | 72 | 0 | 0 | 49 | 0 | 0 | 0 | 0 | 14 | 26
19 | Cc1ccc(C(=O)N2CC[C@@H](O)C2)cc1-n1c(C)cc(OCc2ccc(F)cc2F)c(Br)c1=O | 0 | 1 | 14 | 0 | 1 | 0 | 0 | 6 | 6 | 5
20 | O=C(Nc1n[nH]c2nc(-c3ccc(O)cc3)ccc12)C1CC1 [SB-710363] | 0 | 36 | 39 | 96.6 | 44 | 41 | 0 | 4 | 29 | 15
21 | NCCCC(NC(=O)c1cc(Br)c(-c2ccnc3[nH]ccc23)s1)c1ccccc1.O=C(O)C(F)(F)F.O=C(O)C(F)(F)F (centres unmarked) [GSK1287544] | 27 | 4 | 0 | 40 | 0 | 0 | 0 | 0 | 90 | 51
22 | O=C(Nc1cccc(-c2nn3ncccc3c2-c2ccnc(Nc3ccccc3)n2)c1)c1c(F)cccc1F [GSK198271] | 0 | 4 | 3 | 30 | 0 | 6 | 5 | 0 | 29 | 27
23 | C[C@@H](Oc1cc(-n2cnc3cc(-c4ccnc(NCCS(C)(=O)=O)c4)ccc32)sc1C(N)=O)c1ccccc1Cl [GSK907232] | 0 | 11 | 4 | 12 | 0 | 0 | 0 | 0 | 36 | 67
24 | Cn1cc(-c2ccc3c(c2)CCN3C(=O)Cc2cccc(F)c2)c2c(N)ncnc21 [GSK2603358] | 97.8 | 7 | 6 | 43 | 0 | 0 | 5 | 0 | 20 | 18
25 | COc1cc(Nc2nccc(-c3c(-c4cccc(NC(=O)c5c(F)cccc5F)c4)nn4ccccc34)n2)cc(OC)c1OC [GSK323521] | 90 | 0 | 6 | 0 | 13 | 2 | 30 | 0 | 20 | 30
26 | O=C(O)C(F)(F)F.O=C(O)C(F)(F)F.O=c1[nH]ccc2nc(N[C@@H]3CCCNC3)nc(Nc3ccc(S(=O)(=O)N4CCOCC4)cc3)c12 [GSK2177277] | 0 | 17 | 64 | 45 | 0 | 42 | 100 | 74 | 76 | 76
27 | Cl.Cl.NCC(C(=O)Nc1cc(Br)c(-c2ccnc3[nH]ccc23)s1)c1ccccc1 (centres unmarked) [GSK1269851] | 0 | 3 | 20 | 51 | 0 | 0 | 0 | 0 | 99 | 63
28 | CN(C)Cc1ccc(-c2ccc3c(Nc4ccc(Oc5ccccn5)cc4)ccnc3c2)o1 [GW567148] | 4 | 0 | 0 | 11 | 0 | 0 | 0 | 82 | 0 | 0
29 | Cc1ccc(S(=O)(=O)Nc2ccc(Nc3nccc(Nc4cccc5[nH]ncc45)n3)cc2)cc1 [GSK581271] | 13 | 0 | 2 | 22 | 0 | 0 | 0 | 0 | 28 | 85
30 | Nc1ncc(-c2ccc3nccc(-c4ccncc4)c3c2)cc1S(=O)(=O)N1CCOCC1 [GSK1627798] | 4 | 0 | 0 | 4 | 0 | 0 | 0 | 0 | 7 | 63
31 | CC(C)c1nc(-c2cccc(NS(=O)(=O)c3c(F)cccc3F)c2F)c(-c2ccnc(Nc3ccc(N4CCOCC4)nc3)n2)s1 [GSK2008607] | 14 | 93 | 54 | 99.3 | 4 | 90.2 | 0 | 60 | 95.1 | 0
32 | CCS(=O)(=O)c1ccc(OC)c(Nc2nccc(-c3c(-c4cccc(NC(=O)c5c(F)cccc5F)c4)nn4ncccc34)n2)c1 [GSK326180] | 16 | 0 | 6 | 15 | 0 | 0 | 10 | 0 | 8 | 40
